# Results as given in PubChem BioAssay (NCATS).
# Records with an inconclusive call do not appear. Entries that show only a call come without a potency. Activity calls are given as the source filed them. Unless noted, calls follow the shape of the dose curve; as a rule, active = well fitted activation curve with a large enough effect in the main read-out, with a control signal flat (not every such curve was filed as active); inconclusive = small, poorly fitted or top-dose-only effect, or effect the other way, or a change in a side signal; inactive = flat fitted curve, though single readings scatter.
# Key:
# [1] = target: 3',5'-cyclic-AMP phosphodiesterase 4B (Homo sapiens) (UniProt Q07343); assay: qHTS Assay for Inhibitors of PDE-IV (AID 607)
# Summary of the method: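 HEK293 ACTOne cells with CNG channel (1000/well), endogenous PDE4; membrane potential dye, compounds up to 22.9 uM final. Fluorescence Ex 535/Em 590; RO 20-1724 (100 uM final) as reference.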
# [2] = Cellular Toxicity (caspase-3) Jurkat (AID 655; active = well fitted curve in the direction sought with a large enough effect; an effect the other way counts as inactive or inconclusive;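 also: potency is read from the fitted curve at half-maximal effect; cells exposed to compound for 16 h at 37 °C before reading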)
# Summary of the method: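 5000 Jurkat cells/well; compound 16 hr, 37 °C; Caspase-Glo 3/7 added, 20 min RT; luminescence read. Norm: DMSO = 0%, tamoxifen 100 uM = 100%. AC50, Hill model.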
# [3] = Cellular Toxicity (caspase-3) MRC-5 (AID 659; active = well fitted curve in the direction sought with a large enough effect; an effect the other way counts as inactive or inconclusive; also: potency is read from the fitted curve at half-maximal effect); settings: Potency: caspase-3 activation
# Summary of the method: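 Concentration-dependent caspase 3/7 activation is measured in human normal lung fibroblasts (MRC-5) following 16-hour treatment. AC50 values come from standard Hill-equation modeling of luminescence normalized to DMSO and 10 uM staurosporine.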
# [4] = Cellular Toxicity (caspase-3) SK-N-SH (AID 661; active = well fitted curve in the direction sought with a large enough effect; an effect the other way counts as inactive or inconclusive; also: potency is read from the fitted curve at half-maximal effect)
# Summary of the method: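 SK-N-SH human neuroblastoma cells (1500/well) were treated with compounds for 16 hr at 37 °C in complete medium; caspase 3/7 activity was read by Caspase-Glo luminescence. AC50 came from Hill fits of data normalized to DMSO and 10 uM staurosporine.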
# [5] = Cellular Toxicity (caspase-3) H-4-II-E (AID 663; active = well fitted curve in the direction sought with a large enough effect; an effect the other way counts as inactive or inconclusive; also: potency is read from the fitted curve at half-maximal effect;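 as to caspase-3 activation: cells exposed to compound for 16 hr before readout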); settings: Potency: caspase-3 activation
# Summary of the method: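 Apoptosis induction is scored as increased luminescence from caspase 3/7 substrate cleavage in rat hepatoma H-4-II-E cells exposed to compound for 16 hr. Activity is scaled between DMSO and 100 uM tamoxifen.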
# [6] = Cellular Toxicity (caspase-3) HepG2 (AID 654; active = well fitted curve in the direction sought with a large enough effect; an effect the other way counts as inactive or inconclusive;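 also: cells exposed to compound for 16 hours before reading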)
# Summary of the method: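 HepG2 cells (1500/well) in complete medium were treated with compounds for 16 hr at 37 °C. Caspase-3/7 activity was then read as luminescence from peptide-aminoluciferin cleavage. AC50 came from Hill fits, normalized to DMSO and 100 uM tamoxifen.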
# [7] = Cellular Toxicity (caspase-3) SHSY5Y (AID 657; active = well fitted curve in the direction sought with a large enough effect; an effect the other way counts as inactive or inconclusive;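 also: cells exposed to compound for 16 hours at 37 °C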)
# Summary of the method: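 qHTS, SH-SY5Y, 1500 cells/well, 5 h pre-incubation 37 °C; compound 16 h 37 °C; Caspase-Glo 3/7 1 h RT; luminescence. Norm.: DMSO = 0, 10 uM staurosporine = 100%. Hill fit → AC50.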
# [8] = Cellular Toxicity (caspase-3) BJ (AID 658; active = well fitted curve in the direction sought with a large enough effect; an effect the other way counts as inactive or inconclusive)
# Summary of the method: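 Readout: Caspase-Glo 3/7 luminescence increase in BJ cells after 16 hr treatment at 37 °C. Staurosporine and tamoxifen served as positive controls; AC50 values came from Hill modelling of data normalized to DMSO and 10 uM staurosporine.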
# [9] = Cellular Toxicity (caspase-3) Mesangial (AID 660; active = well fitted curve in the direction sought with a large enough effect; an effect the other way counts as inactive or inconclusive;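 also: cells exposed to compound for 16 h before the caspase read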)
# Summary of the method: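 Human renal glomerular mesangial cells (1000/well) were treated with compounds for 16 h at 37 °C in complete medium, then caspase 3/7 activity was read by Caspase-Glo luminescence. Data were normalized to DMSO and 100 uM tamoxifen; AC50 from Hill fits.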
# 3',5'-cyclic-AMP phosphodiesterase 4B (Homo sapiens), sequence (Q07343 whole entry, looked up): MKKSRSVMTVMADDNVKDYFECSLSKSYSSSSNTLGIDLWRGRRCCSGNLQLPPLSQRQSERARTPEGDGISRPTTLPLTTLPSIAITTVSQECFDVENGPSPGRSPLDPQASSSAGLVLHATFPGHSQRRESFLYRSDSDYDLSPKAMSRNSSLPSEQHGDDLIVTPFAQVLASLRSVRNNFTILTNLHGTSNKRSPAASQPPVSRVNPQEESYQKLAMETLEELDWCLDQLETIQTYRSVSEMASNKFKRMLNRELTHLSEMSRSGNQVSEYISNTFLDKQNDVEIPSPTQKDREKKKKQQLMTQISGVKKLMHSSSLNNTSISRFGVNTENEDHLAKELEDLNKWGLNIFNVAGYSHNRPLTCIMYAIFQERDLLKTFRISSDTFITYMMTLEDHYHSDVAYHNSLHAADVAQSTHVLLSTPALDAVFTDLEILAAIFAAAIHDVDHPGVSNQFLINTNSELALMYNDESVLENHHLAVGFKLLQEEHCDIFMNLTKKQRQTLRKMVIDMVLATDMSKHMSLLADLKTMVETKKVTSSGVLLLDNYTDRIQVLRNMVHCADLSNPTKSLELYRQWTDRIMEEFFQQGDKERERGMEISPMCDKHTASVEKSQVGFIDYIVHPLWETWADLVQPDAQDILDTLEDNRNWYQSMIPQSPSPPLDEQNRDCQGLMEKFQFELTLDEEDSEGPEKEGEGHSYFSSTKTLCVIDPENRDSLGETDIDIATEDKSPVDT
compound,measurement,setting,value
COc1cccc2c1C(=O)c1c(O)c3c(c(O)c1C2=O)C[C@@](O)(C(C)=O)C[C@@H]3O[C@H]1C[C@H](N)[C@H](O)[C@H](C)O1,outcome,[1],inactive
same,Potency,[2],0.00501 µM (active)
same,Potency,[3],31.6 µM (active)
same,Potency,[4],0.126 µM (active)
same,Potency,[5],12.6 µM (active)
CN(C)CC/C=C1\c2ccccc2Sc2ccc(Cl)cc21,outcome,[1],inactive
C[C@@H]1C(=O)NC2=Nc3cccc(Cl)c3CN21,outcome,[1],inactive
C[C@H](O)C(=O)Nc1c(I)c(C(=O)NC(CO)CO)c(I)c(C(=O)NC(CO)CO)c1I,outcome,[1],inactive
COc1cc(NS(C)(=O)=O)ccc1Nc1c2ccccc2nc2ccccc12,outcome,[1],inactive
O=C(CCCN1CCC(O)(c2ccc(Br)cc2)CC1)c1ccc(F)cc1,outcome,[1],inactive
Oc1cc(O)c2c(c1)O[C@H](c1ccc(O)c(O)c1)[C@H](O)C2,outcome,[1],inactive
CC(=O)c1ccc2c(c1)N(CCCN1CCC(CCO)CC1)c1ccccc1S2,outcome,[1],inactive
CN1CCC(=C2c3ccccc3Sc3ccccc32)CC1,outcome,[1],inactive
CC(C)(C(=O)c1cccnc1)c1cccnc1,outcome,[1],inactive
Cc1cc(N)c2cc(NC(=O)Nc3ccc4nc(C)cc(N)c4c3)ccc2n1,outcome,[1],inactive
Oc1c(I)cc(Cl)c2cccnc12,Potency,[6],inactive
same,Potency,[7],inactive
same,outcome,[8],inactive
same,Potency,[3],inactive
same,outcome,[9],inactive
same,Potency,[4],inactive
same,Potency,[5],inactive
COc1c(C)c2c(c(O)c1C/C=C(\C)CCC(=O)O)C(=O)OC2,outcome,[1],inactive
Cc1c(N(C)CS(=O)(=O)O)c(=O)n(-c2ccccc2)n1C,outcome,[1],inactive
CN(C(=O)CN(CCO)CC(=O)N(C)C(C)(C)Cc1ccccc1)C(C)(C)Cc1ccccc1,outcome,[1],inactive
CC(C)NC[C@@H](O)COc1cccc2ccccc12,outcome,[1],inactive
OC(CCN1CCCCC1)(c1ccccc1)c1ccccc1,outcome,[1],inactive
C1CCc2nnnn2CC1,outcome,[1],inactive
N[C@@H](Cc1cnc[nH]1)C(=O)O,outcome,[1],inactive
CCN(CC)C(=O)N1CCN(C)CC1,outcome,[1],inactive
Nc1cc(Cl)c(NC2=NCCN2)c(Cl)c1,outcome,[1],inactive
Oc1ccc(Cl)cc1Sc1cc(Cl)ccc1O,outcome,[1],inactive
same,Potency,[6],inactive
same,Potency,[7],inactive
same,outcome,[8],inactive
same,Potency,[3],inactive
same,outcome,[9],inactive
same,Potency,[4],inactive
same,Potency,[5],inactive
CNCCC=C1c2ccccc2CCc2ccccc21,outcome,[1],inactive
C[C@H]1[C@H](NC(=O)/C(=N/OC(C)(C)C(=O)O)c2csc(N)n2)C(=O)N1S(=O)(=O)O (stereo in doubt),outcome,[1],inactive
CCn1cc(C(=O)O)c(=O)c2cnc(N3CCCC3)nc21,outcome,[1],inactive
CCCn1c(=O)[nH]c(=O)c2[nH]cnc21,outcome,[1],inactive
